Screening data as filed in PubChem.
Hits are enriched below; roughly 13% of the tested compounds scored in any of these assays.
CHX counter: affects cycloheximide protein synthesis inhibition readout, counter-screen. cell reporter, cycloheximide protein synthesis inhibition counterscreen. max response, %. 300,000 tested, 12% active. AID 2314; in the data active means max response mostly above about 13%, no sharp cut-off; inactive means mostly below about 14%; further: read at 38.3 µM for the half of the compounds with a filed dose
Shiga inhibitor: inhibitors of Shiga toxin in Vero cells; inhibition, % at 38.7 µM; Vero cells, Shiga toxin protein synthesis inhibition reporter; 290,000 tested, 9.2% active; AID 2315; in the data active means inhibition mostly above about 28%, no sharp cut-off; inactive means mostly below about 43%
FMDV antiviral: foot and mouth disease virus antiviral activity | FMDV antiviral cell-based qHTS | Potency, µM (series often up to 57.9 µM), usual class: inhibitors | 410,000 tested, 1.2% active; calls by dose curve; tested in HEK293T cells; further: read-out not given here; nearly all actives have a fitted effect of over 45% in size
MARV entry inh: Marburg virus entry inhibition. Marburg virus pseudotyped entry inhibition, cell reporter. Potency, µM (series often up to 37.8 µM), most hits filed as inhibitors. 300,000 tested, 1.8% active. AID 540276; calls by dose curve; tested in HEK293 cells
Lassa entry inh: blocks Lassa virus binding to or entry into cells. Lassa virus pseudotype entry inhibition, cell reporter. AID 540256. 300,000 tested, 1.2% active. Potency, µM (top dose mostly 37.9 µM), usual class: inhibitors; calls by dose curve; tested in HEK293 cells; further: nearly all actives have a fitted effect of over 50% in size
HCV inh: inhibitors of hepatitis C virus infection; Huh7.5.1 HCVcc-Cre infection, luciferase reporter, 44 h; Potency, µM (highest dose often 41.8 µM), usual class: inhibitors; 340,000 tested, 3.4% active; AID 651820; active means well fitted inhibition curve with a large enough effect; inconclusive means small, poorly fitted or top-dose-only effect, or another doubt; inactive means no such curve, though single readings can be large or run the other way
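Luciferase read-out (15 sec integration) after a 15 min room-temperature substrate step quantifies HCVcc-Cre infection. Cells, 1,000 per well, had compound added 4 h post-plating, then virus at ~0.5 moi, and were cultured 44 h.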
Hits are given with their value; i = inactive; ? = inconclusive; nt = no result shown; ! = a repeat was not active; [ ] = another dose, or the depositor's remark.

SMILES	CHX counter	Shiga inhibitor	FMDV antiviral	MARV entry inh	Lassa entry inh	HCV inh
Cc1cc(-n2c(C)cc(C(=O)COc3ccc(F)c(F)c3)c2C)no1	nt	nt	i	nt	nt	10µM
Cc1ccc(NC(=O)/C(=C\c2ccc([N+](=O)[O-])cc2)NC(=O)c2ccccc2)cc1	i	i	i	i	i	i
Cn1c(=O)n(C/C=C/c2ccccc2)c(=O)c2c1nc1n2CCN1c1ccc(Cl)cc1	nt	nt	i	nt	i	nt
COc1ccc(/C=C(/NC(=O)c2ccco2)C(=O)N2CCc3ccccc32)cc1OC	i	i	i	i	7.9µM	i
Cc1cccc(-n2nnc(C(=O)Nc3ccc(F)cc3)c2N)c1	51.1	79.0	i	i	?	?
COc1ccc(-c2cc(C(F)(F)F)n3nc(C(=O)N4CCCCC4)cc3n2)cc1	i	i	nt	?	i	11.2µM
CCc1nnc(NS(=O)(=O)c2ccc(NS(=O)(=O)c3ccc(NC(C)=O)cc3)cc2)s1	i	i	nt	nt	nt	nt
O[C@@H]1CCCN2C[C@@H](O)[C@@H](O)C12 (stereo not given in full)	nt	nt	i	nt	nt	nt
CC[C@@]1(C(=O)OC)N[C@H](CN(C)C(=O)Nc2ccc(C(F)(F)F)cc2)[C@@H]2C(=O)N(Cc3ccccc3)C(=O)[C@@H]21	nt	nt	i	nt	nt	i
O=C(/C=C/c1ccc(S(=O)(=O)N2CCOCC2)cc1)N1CCN(c2ccccc2)CC1	i	i	32µM	nt	nt	2µM
Cc1ccc(NC(=O)NN2CCOCC2)cc1	16.0	i	i	nt	nt	i
O=C(Cc1ccc(Cl)cc1)c1c[nH]c(C(=O)NCc2cccnc2)c1	i	i	7.9µM	nt	nt	?
CCOC(=O)N1CCc2c(sc3c2c(=O)n(-c2ccc(CC)cc2)c(=O)n3CC(=O)NCC2CCCO2)C1 (stereo not given)	i	i	i	nt	nt	i
O=C(COc1cccc2ccccc12)N/N=C/c1ccc(Sc2nc3ccccc3s2)o1	i	i	i	i	i	?
O=[N+]([O-])c1cccc(/C=N/Nc2ccccn2)c1	i	65.2	i	nt	nt	i
COC(=O)c1ccc(NC(=O)c2cc(S(=O)(=O)N3CCOCC3)cn2C)cc1	nt	nt	i	nt	i	nt
Cc1cccc(NC(=O)CSc2nc3nc4c(cc3c(=O)n2-c2ccccc2)CCCC4)c1	i	i	i	10µM	i	?
C/C(Cl)=C\Cn1c(O)c(N=NC(N)=S)c2ccccc21	i	i	?	10µM	i	i
COC(=O)c1cn(-c2ccccc2)nc1-c1ccccc1	i	i	i	i	i	11.2µM
CC(Oc1ccc(Cl)cc1Cl)C(=O)OCC(=O)c1c(N)n(C)c(=O)n(C)c1=O (stereo not given)	nt	nt	i	i	i	i
CCN(Cc1ccccc1)S(=O)(=O)c1ccc(C(=O)N(CCCN(C)C)c2nc3cc(C)cc(C)c3s2)cc1	nt	nt	i	10µM	?	10µM
COc1ccc(OCc2cc(C(=O)NCC3CCOCC3)no2)c(Cl)c1	51	54	i	nt	nt	i
Cc1ccc(C2c3[nH]c4ccccc4c3CCN2C(=O)CCC2CCCC2)cc1 (stereo not given)	nt	nt	i	nt	?	nt
O=C(CCl)Nc1cccc(S(=O)(=O)NC2=NCCC2)c1	i	i	i	nt	nt	13µM
CCOC(=O)c1ccc(N2C(=O)c3n[nH]c(-c4ccco4)c3C2c2ccc(OCC)cc2)cc1 (stereo not given)	nt	nt	?	11.2µM	?	nt
SMILES	CHX counter	Shiga inhibitor	FMDV antiviral	MARV entry inh	Lassa entry inh	HCV inh
C=CCn1c2c(c(=O)[nH]c1=S)CN(C(C)c1ccccc1)CN2 (stereo not given)	i	i	i	nt	nt	i
CN1CCN(C(=O)/C=C/c2ccc(Cl)c(Cl)c2)CC1	36.7	i	i	i	?	i
O=C(OCc1ccccc1C(F)(F)F)c1cc([N+](=O)[O-])ccc1N1CCOCC1	i	i	i	?	?	?
Cc1ccc(SCC(=O)NCC(C)C)cc1	i	44.0	i	i	i	i
O=C(N/N=C1\CCc2ccccc21)c1ccccc1O	49	80	i	5µM	?	i
CS(=O)(=O)N1N=C(c2cccs2)CC1c1ccc(F)cc1 (stereo not given)	33	i	i	nt	nt	i
Cc1cnc2cc(Cl)c(Cl)cc2n1	i	i	i	i	i	i
Cc1nc(C)c(-c2csc(Nc3cccc(O)c3)n2)s1	45.2	35.2	i	?	i	25.1µM
COc1ccc(-c2cc(-c3ccccc3)nc(SCC(=O)Nc3ccccc3F)c2C#N)cc1	nt	nt	i	i	i	nt
COc1cccc2c(=O)c3ccccc3oc12	54.7!	66.8	i	nt	nt	i[8.37 µM]
Cc1cc(N)c(NC2=CC(=O)CC(C)(C)C2)cc1C	62	91	i	?	i	i
CCOC(=O)C1(Cc2ccccc2Cl)CCN(C(=O)CN2CCOC2=O)CC1	43	75	i	?	?	i
[N-]=[N+]=NC[C@H](c1ccccc1)N1CCN(Cc2ccccc2)CCC1=O	i	i	i	nt	nt	i
CSc1ccc(COC(=O)c2cc([N+](=O)[O-])ccc2N2CCOCC2)cc1	nt	nt	i	?	?	?
C/C(=N/NC(=O)CNS(=O)(=O)c1ccccc1)c1ccc(Br)cc1	i	i	i	i	i	i
Cc1ccccc1CSc1nnc(C)c(=O)n1N	i	i	i	i	?	i
CC(C)N(Cc1ccccc1)C(=O)Cn1c(=O)cnc2ccccc21	i	i	i	nt	nt	i
Cc1ccc(SCC(=O)NCc2ccccc2C)cc1	i	i	i	nt	nt	i
COc1ccc(-c2cc(C(F)(F)F)n3nc(C(=O)Nc4cc(C)ccc4C)cc3n2)cc1	nt	nt	i	i	i	nt
CCOc1nc(NCCO)nc(Nc2ccc([N+](=O)[O-])cc2)n1	i	i	i	i	i	i
Cc1ccc(-c2nc3ccccc3[nH]2)cn1	22	32	i	i	i	i
Cc1[nH]n(-c2ccccc2)c(=O)c1N=Nc1ccc2c(c1)OCO2	32.0	114.8	i	?	i	i
c1ccc2[nH]c(CSc3nc4ccccc4o3)nc2c1	42	137	nt	i	i	?
Cc1cc(C)nc(SCc2cn3cc(Cl)ccc3n2)n1	i	i	i	i	?	i
Cc1ccc(Oc2coc3cc(O)ccc3c2=O)cc1	31	i	i	nt	nt	i
SMILES	CHX counter	Shiga inhibitor	FMDV antiviral	MARV entry inh	Lassa entry inh	HCV inh
Cn1ncc(Br)c1NC(=O)CSc1ccc(Cl)cc1	i	i	?	nt	nt	25.1µM
COc1ccc(OC)c(-c2csc(NC(=O)CSc3ccc([N+](=O)[O-])cc3)n2)c1	i	i	?	?	?	10µM
O=c1cc(NCc2ccccc2)nc2ccccn12	16.6	i	i	?	i	i
O=C(CC1S/C(=N/N=C/c2cccs2)NC1=O)Nc1ccccc1F (stereo not given)	i	i	i	i	i	i
CCn1nccc1C(=O)Nc1cccc(C)c1C	i	i	i	i	i	i
CC(=O)C1=C(O)C(=O)N(c2ccc(Br)cn2)C1c1ccccc1F (stereo not given)	i	i	i	?	i	i
